PubChem BioAssay (NCATS)
Records with an inconclusive call do not appear. A call without a number means that no potency is given here. Calls of active or inactive are those of the source. Calls come from the whole dose curve; as a rule, active = well fitted activation curve with a large enough effect; inconclusive = small, poorly fitted or top-dose-only effect; inactive = flat fitted curve, though single readings scatter.

assay: HEK293 12hr Apoptosis Induction qHTS against the NCATS CANVASS Library (AID 1347361); conditions: HEK293 caspase-3/7 Caspase-Glo luminescence; series mostly up to 46.1 µM
Text: Natural products and their derivatives continue to be wellsprings of nascent therapeutic potential. However, many laboratories have limited resources for biological evaluation, leaving their previously isolated or synthesized compounds largely or completely untested. To address this issue, the Canvass library of natural products was assembled (https://tripod.nih.gov/canvass), in collaboration with academic and industry researchers, for quantitative high-throughput screening (qHTS) across a diverse set of cell-based and biochemical assays. The pure (>85% purity by liquid chromatography/mass spectrometry [LC/MS]) Canvass library of 346 natural products were submitted by 45 academic laboratories and companies around the world. We collected pure natural products to circumvent deconvolution and structure elucidation due to time and resource limitations. The library was formatted into 1536-well plates and evaluated in 50 qHTS (in an 11-pnt concentration series) bioassays with broad scope of disease-relevant mechanisms. The resulting data set from 50 different assays was then systematically analyzed to identify overall trends and specific natural products with interesting biological activities. Reported herein are the results of each individual qHTS and their corresponding assay protocol. The Caspase-Glo (R) (Promega) is a homogeneous, luminescent assay that measures caspase activity. The detection substrate contains tetrapeptide sequence DEVD in an "add-mix-measure" format. The reagent generates a luminescent signal produced by a thermostable luciferase. The luminescence is proportional to the amount of caspase activity in the assay reaction. National Center for Advancing Translational Sciences (NCATS), Rockville, MD National Institute of Health (NIH), Bethesda, Maryland
Cancer Cell Apoptosis Assay 1. In a 1536 well, white solid bottom tissue culture plates (Corning 7494), HEK293 cancer cells in DMEM + 10% FBS + 1% P/S media were dispensed in each well at a final concentration of 500 cells / well (5uL volume) using the Multidrop Combi (Thermo Fisher Scientific) dispenser. 2. Compounds were pin transferred (~23nL volume) via Wako Pin-tool (Wako Automation, Richmond VA) equipped with a 1536 pin head. The assay plates were treated with compounds in a concentration series with a final concentration range of […] to 103uM. 3. Doxorubicin was used as a control in a 16pnt titration (1mM; 1:2 dilution; 16-points; n = 2; column 3, rows 1 - 32) and was pin transferred via Wako Pin-tool equipped with a 1536 pin head. The final concentration range of doxorubicin is 0.1nM - 4uM. 4. The assay plates were incubated for 12 hours at 37 degrees C/5% CO2/95% Rh. 5. 3uL Caspase-Glo 3/7 (R) (Promega) detection reagent was then added to the assay plates (columns 2 - 48, rows 1 - 32) and incubated at room temperature, covered from light, for 15 min. 6. Luminescence signal was acquired via the ViewLux plate reader (PerkinElmer) using a clear filter, 20 second exposure, and 2x binning settings.
Potency is the fitted concentration of half-maximal effect.

Row | Compound | Potency
1 | C[C@@H]1CC[C@@H](c2ccoc2)N2C[C@@]3(CC[C@@H]12)CS[C@@]1(CC[C@H]2[C@H](C)CC[C@@H](c4ccoc4)N2[C@@H]1O)C3 | 8.33 µM (active)
2 | CC(=O)N[C@H]1CCN2CCC[C@H]12 | inactive
3 | c1ccc2c3c([nH]c2c1)CNCC3 | inactive
4 | O=C(c1ccccc1O)c1[nH]c(Cl)c(Cl)c1-n1c(C(=O)c2ccccc2O)cc(Cl)c1Cl | inactive
5 | CCCC[C@@H]1CC[C@H]2CCCC(CCC)N12 (stereo partly specified) | inactive
6 | C/C=C1/CN2CC[C@]34C(=Nc5ccccc53)[C@@H]2C[C@@H]1[C@H]4C(=O)OC | inactive
7 | CC[C@@H]1CN2CC[C@@]3(O)C(=Nc4cccc(OC)c43)[C@@H]2C[C@@H]1/C(=C\OC)C(=O)OC | inactive
8 | CN(C)Cc1c[nH]c2ccccc12 | inactive
9 | CN1C(=O)[C@]23CC4C(C)(C)[C@@]5(C[C@@]41CN2CC[C@@]3(C)O)C(=O)Nc1c5ccc2c1OC=CC(C)(C)O2 (stereo partly specified) | inactive
10 | CC[N@@+]1([O-])C[C@]2(C)CC[C@@H](O)[C@@]34C5C[C@H]6CC[C@@]5(C(C[C@H]23)C41)[C@H](O)[C@@]6(O)CO (stereo partly specified) | inactive
11 | CNCCc1ccccc1 | inactive
12 | CCN1C[C@]2(C)CC[C@H](O)[C@]34C1C(C[C@H]23)[C@@]12CC[C@H](CC14)[C@](O)(COC(=O)c1ccc(OC)c(OC)c1)[C@H]2O (stereo partly specified) | inactive
13 | CNCCc1ccc(O)cc1 | inactive
14 | CNCCc1c[nH]c2ccccc12 | inactive
15 | CO[C@@H](/C=C/CC/C=C/C(=O)O)[C@@H](O)[C@H](C)[C@@H](O)/C(C)=C/[C@H](C)C(=O)CCCC1CC(=O)NC(=O)C1 | inactive
16 | C[C@]12CC(O)C3[C@@H](CCC4C[C@@H](O)CC[C@@]43CO)[C@@]1(O)CCC2C1=CC(=O)OC1 (stereo partly specified) | inactive

Row | Compound | Potency
17 | CO[C@H](c1ccccc1)[C@H]1NC(=O)C(C)NC(=O)C(C[C@@H](C)CO)N(C)C(=O)[C@@H](C(O)c2cn(C(C)(C)C3CO3)c3ccccc23)NC(=O)C(C(C)C=C(C)C)NC(=O)C(CC(C)C)N(C)C(=O)C(C(C)C)NC1=O (stereo partly specified) | inactive
18 | CCN1C[C@]2(C)CC[C@@H](O)[C@]34C1[C@H](C[C@H]23)C12CCC(CC14)[C@](O)(CO)[C@H]2O (stereo partly specified) | inactive
19 | CC=C1CN(C=O)[C@H]2C[C@@H]1[C@@H](C(=O)OC)[C@@]13CCOC21Nc1ccccc13 (stereo partly specified) | inactive
20 | COc1ccc2c3c([nH]c2c1)C(C)=NCC3 | inactive
21 | COc1ccc2c(c1)[nH]c1c(C)nccc12 | inactive
22 | CCCCC[C@@H]1OC(=O)[C@@H](C)N(C)C(=O)[C@H](CCCCC)OC(=O)C(C)N(C)C(=O)[C@H](CCCCC)OC(=O)[C@@H](C)N(C)C(=O)[C@H](CCCCC)OC(=O)C(C)N(C)C1=O (stereo partly specified) | inactive
23 | C=C1[C@@H](C)[C@H]2[C@H](Cc3ccccc3)NC(=O)[C@]23OC(=O)/C=C/[C@H](O)CCC[C@@H](C)C/C=C/[C@H]3[C@@H]1O | inactive
24 | CCC[C@H]1CC[C@H]2[C@H](C)CCC[C@H]2N1 | inactive
25 | NCCc1ccccc1 | inactive
26 | COc1ccc(C23Oc4cc(OC)cc(OC)c4[C@](O)([C@H](c4ccccc4)C2C(=O)NCCCCNC(=O)c2ccccc2)[C@@H]3O)cc1 (stereo partly specified) | inactive
27 | CO[C@@H](/C=C/CC/C=C/C(=O)O)[C@@H](O)[C@H](C)/C=C(\C)[C@@H](O)[C@H](C)C(=O)CCCC1CC(=O)NC(=O)C1 | inactive
28 | COC(=O)C1=C2Nc3ccccc3[C@@]23CCN2CC(C(C)=O)C1C[C@H]23 (stereo partly specified) | inactive
29 | CC1=CC(=O)C2=C(C)C[C@H](O)[C@@H]3[C@H](OC(=O)[C@@H]3C)[C@@H]12 | inactive
30 | CC1=CC2CC[C@@H]3[C@@H](C)C[C@H](C)[C@@H](C1)N23 (stereo partly specified) | inactive
31 | CCC(=O)CCCCC[C@@H]1NC(=O)[C@H]2CCCCN2C(=O)[C@H]([C@@H](C)CC)NC(=O)[C@H](Cc2cn(OC)c3ccccc23)NC1=O | inactive
